TDP1 cell CPT = growth inhibition of DT40 Tdp1-/-;hTDP1 cells with camptothecin (screen for TDP1 inhibitors). chicken DT40 Tdp1-/-;hTDP1 cells + 20 nM CPT, ATP luminescence, 48 h. 420,000 compounds, 12% hits. Potency, µM (doses to about 46.2 µM), actives largely listed as inhibitors; also: nearly all actives have a fitted effect of over 55% in size
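Cell growth measured by CellTiter-Glo luminescence after a minimum 48 h, 37 C compound exposure with 20 nM CPT in Tdp1-knockout DT40 cells stably expressing hTDP1, seeded 400/well; qHTS titration format.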
HT1080NT lethal = kills 2HG-producing HT-1080-NT fibrosarcoma cells; HT-1080-NT fibrosarcoma viability, CellTiter-Glo ATP luminescence, 48 h; Potency, µM (top dose mostly 46.1 µM), actives largely listed as cytotoxic; 360,000 compounds, 1.6% hits; AID 686970;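 also: NT is the 2HG producing partner of a matched IDH1 knockdown line; nearly all actives have a fitted effect of over 55% in size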
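Viability of the 2HG-overproducing fibrosarcoma line after 48 hours of compound exposure at 37 degrees C was determined by luminescence with CellTiter-Glo, and concentration-effect curves were then fitted and categorized.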
HT1080 IDH1KD tx = toxicity to HT-1080 IDH1 knockdown cells (counter line); HT-1080 IDH1 knockdown viability, ATP luminescence, 48 h; AID 686971; Potency, µM (titrated, usually from 46.1 µM), hits mostly cytotoxic; 360,000 compounds, 2% hits
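Knockdown cells (IDH1KD HT-1080) received compounds 2 h after plating at 750 cells/well and were kept 48 h at 37 °C in 5% FBS RPMI. A CellTiter-Glo luminescence read gave % activity for curve fitting.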
TDP1 cell noCPT = qHTS for Inhibitors of human tyrosyl-DNA phosphodiesterase 1 (TDP1): qHTS in cells in absence of CPT; 420,000 compounds, 15% hits; Potency, µM (titrated, usually from 46.2 µM), actives largely listed as inhibitors; DT40 Tdp1-/- hTDP1 cells, no CPT, ATP luminescence, 48 h; also: nearly all actives have a fitted effect of over 55% in size
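A cellular qHTS used chicken DT40 cells lacking endogenous Tdp1 but carrying stably transfected human TDP1. Compounds were applied without camptothecin, and cell growth kinetics were judged by ATP-dependent luminescence after ≥48 hr.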
IL-1B inflam inh = inflammasome signaling inhibition, IL-1 beta readout; AID 743279; activity change, % at 57.5 µM; THP-1 LPS/ATP IL-1B secretion, AlphaLISA, 16 h; stronger effect = lower value; 360,000 compounds, 4.7% hits; in the data active = activity change below about -50%; inconclusive = mostly about -30% to -49%
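Secreted IL-1B measured by AlphaLISA bead assay after 16 h compound exposure of THP-1 cells; compounds (final up to 57.5 uM) added 1 h before LPS (250 ng/mL) and ATP (1.25 mM) stimulation; lower signal means less secretion.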
Each line names hits and unclear results; the compound was inactive in the other large screens. Compounds with a hit are over-represented: about 19% of the library has one in this group of screens. Unless noted, calls follow the shape of the dose curve; as a rule, active = well fitted curve in the direction sought with a large enough effect; inconclusive = small, poorly fitted or top-dose-only effect, or another doubt; inactive = no such curve, though single readings can be large; an effect the other way counts as inactive or inconclusive.

CC(C)CN1CCc2nc(N3CCN(c4ncccn4)CC3)ncc2C1	TDP1 cell CPT inconclusive (no result: HT1080NT lethal, HT1080 IDH1KD tx, IL-1B inflam inh)
O=C(CN1CCN(Cc2ccccc2F)C1=O)NCCc1ccc(Cl)cc1	none
CCn1c2ccccc2c2cc(CN3CCOc4ccc(C(O)c5cccnc5)cc4C3)ccc21 (centres undefined)	TDP1 cell CPT inconclusive, TDP1 cell noCPT 25.9µM (no result: HT1080NT lethal, HT1080 IDH1KD tx, IL-1B inflam inh)
Cc1ccc(-c2c[n+](CC(=O)Nc3nc(-c4ccccc4)cs3)c3n2CCC3)cc1	TDP1 cell CPT 15µM, HT1080NT lethal inconclusive, HT1080 IDH1KD tx 23µM, TDP1 cell noCPT 18µM
O=C(NCCCN1CCCC1)[C@H](CSCc1ccccc1)N1Cc2ccccc2C1=O	TDP1 cell CPT inconclusive, HT1080 IDH1KD tx inconclusive, TDP1 cell noCPT 29µM
CCC(C)NC(=S)N1CCN(C)CC1 (centres undefined)	HT1080 IDH1KD tx inconclusive
CCCN(Cc1cc2cc(OC)ccc2[nH]c1=O)C(=O)c1ccncc1	TDP1 cell CPT inconclusive, HT1080NT lethal inconclusive, HT1080 IDH1KD tx inconclusive, TDP1 cell noCPT 16.4µM
O=C(N/N=C/C(Br)=C\c1ccccc1)c1ccco1	TDP1 cell CPT 6.5µM, TDP1 cell noCPT 9.2µM, IL-1B inflam inh inconclusive
CCOc1ccc(S(=O)(=O)N2CCCC(C(=O)NCc3cccnc3)C2)cc1C (centres undefined)	TDP1 cell CPT inconclusive, TDP1 cell noCPT 26µM
COc1ccc(-c2nc(CS(=O)CC(=O)NC3CCCC(C)C3C)c(C)o2)cc1OC (centres undefined)	none
CCC(=O)N1CCc2cc(Br)cc(S(=O)(=O)N3CCN(C(=O)c4ccco4)CC3)c21	none
Cc1cccc(N2CCN(C(=O)CS(=O)(=O)Cc3nc(-c4ccccc4C)oc3C)CC2C)c1 (centres undefined)	TDP1 cell CPT 15µM, TDP1 cell noCPT inconclusive (no result: HT1080NT lethal, HT1080 IDH1KD tx, IL-1B inflam inh)
COc1cccc(C(=O)NCCSc2c(C)[nH]c3ccccc23)c1OC	TDP1 cell CPT inconclusive, HT1080NT lethal inconclusive, HT1080 IDH1KD tx inconclusive, TDP1 cell noCPT inconclusive
Cc1sc(-c2ccncc2)nc1OC(=O)c1ccc(F)cc1F	none
COCCNC(=S)N(CCc1c(C)[nH]c2ccc(F)cc12)Cc1cccnc1	none
COc1cc(NC(=O)C2CC(=O)N(Cc3ccco3)C2)c(OC)cc1Cl (centres undefined)	none
CCCSc1nnc2c(n1)OC(CC)N(C(C)=O)c1ccccc1-2 (centres undefined)	none (no result: HT1080NT lethal, HT1080 IDH1KD tx, IL-1B inflam inh)
COc1ccccc1N1CCN(C(=O)c2ccc(-c3ccccc3)cc2)CC1	TDP1 cell CPT inconclusive, TDP1 cell noCPT 13µM
Clc1ccc2nc(-c3ccccc3)c(Cc3ccccc3)n2c1	TDP1 cell CPT inconclusive, TDP1 cell noCPT 18.4µM
COc1cccc(CN(C)C(=O)c2cc(COc3c(F)cccc3F)on2)c1	none
CCCC1(C)NC(=O)c2ccccc2O1 (centres undefined)	none
CCOC(=O)c1c(-c2ccco2)csc1NC(=O)COC(=O)c1cnccn1	TDP1 cell noCPT inconclusive
C#CCN1C(C)=CC(=O)[C@@H](O)[C@H]1c1ccccc1Br	none
CCOC(=O)[C@]12CCC=C1N(CCC1=CCCCC1)C(=O)[C@H](CC(=O)NCCCOC)C2	TDP1 cell noCPT inconclusive
O=C(CSc1ccc2nnc(-c3ccccn3)n2n1)Nc1ccccc1	none
O=C(CN1CCOCC1)N/N=C/c1c(O)ccc2ccccc12	TDP1 cell CPT 7.3µM, HT1080NT lethal inconclusive, HT1080 IDH1KD tx inconclusive, TDP1 cell noCPT 9.2µM
COc1ccc(-c2csc3ncnc(N4CCN(c5ccccc5OC)CC4)c23)cc1	TDP1 cell CPT inconclusive, TDP1 cell noCPT 18.4µM, IL-1B inflam inh inconclusive
CC(=O)Nc1ccc(Sc2ncnc3scc(-c4ccccc4)c23)cc1	IL-1B inflam inh inconclusive
Cc1nc(Nc2cccc(Cl)c2)c2oc3ccccc3c2n1	TDP1 cell CPT 16µM, HT1080 IDH1KD tx inconclusive, TDP1 cell noCPT 21µM, IL-1B inflam inh -72
CCOCCCNC(=O)c1ccc2c(=O)n(CCc3ccccc3)c(=O)[nH]c2c1	none (no result: HT1080NT lethal, HT1080 IDH1KD tx, IL-1B inflam inh)
C=CCn1c(SCC(=O)N2CCOCC2)nnc1C(C)NC(=O)c1ccccc1 (centres undefined)	none
